Source: PubChem
SUMO HTRF inh = blocks human SUMOylation mediated by UBC9. inhibition, % at 35 µM. HTRF SUMOylation assay, SAE1/SAE2 + UBC9, in vitro. 290,000 compounds, 0.36% hits. P63279; in the data active = inhibition above about 50%, passing the limit was not always enough
Target sequence (P63279 whole entry, looked up): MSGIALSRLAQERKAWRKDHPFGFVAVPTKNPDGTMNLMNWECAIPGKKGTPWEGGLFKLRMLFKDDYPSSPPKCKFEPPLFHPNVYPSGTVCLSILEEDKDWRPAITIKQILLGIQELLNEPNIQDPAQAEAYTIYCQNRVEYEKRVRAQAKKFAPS
GRIN3A LBD mod = modulators (binders) of human NR3A ligand-binding domain | AID 1259313 | NR3A LBD differential scanning fluorimetry, Tm shift; 0% = protein alone, 100% = glycine-bound protein | 340,000 compounds, 2.5% hits | Tm shift relative to glycine control, % at 25 µM;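 active = melting temperature shift of at least 10% of the positive control shift, at one fixed dose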
HGIII-sPLA2 inh = Blocks human group III sPLA2 activity; 370,000 compounds, 0.56% hits; QFRET BODIPY PC-A2 liposome hydrolysis, fluorescence; inhibition, % at 12.2 µM; Q9NZ20;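 active = inhibition above mean plus 3 SD of compounds lying within the high and low control bounds, cut at about 19% in these data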;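 also: 0% = median of test compound wells and 100% = no enzyme DMSO wells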
UBC13 inh = inhibitors of human UBC13 polyubiquitin chain formation | P61088 | TR-FRET | inhibition, % at 20 µM | 330,000 compounds, 0.47% hits | AID 485273; in the data active = inhibition above about 45%, passing the limit was not always enough
Target sequence (P61088 whole entry, looked up): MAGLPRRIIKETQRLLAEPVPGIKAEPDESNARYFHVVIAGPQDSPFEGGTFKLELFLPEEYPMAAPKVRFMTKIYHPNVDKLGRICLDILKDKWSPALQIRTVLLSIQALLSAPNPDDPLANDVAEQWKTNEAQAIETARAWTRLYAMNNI
Starred values were filed as active, the others as inactive; i = inactive; . = no result given. In the library only some 3.3% were active in any assay of this set; here they are far more common.

SMILES | SUMO HTRF inh | GRIN3A LBD mod | HGIII-sPLA2 inh | UBC13 inh
CC(=O)NC(=S)Nc1ccccc1N1CCCCC1 | 2 | 13* | 11 | 0
COc1ccc(/C=N/NC(=S)Nc2cc(C(F)(F)F)ccc2Cl)cc1 | 7 | 5 | 1 | 5
CCCCn1c(NC(=O)c2ccc(Br)o2)c(S(=O)(=O)c2ccccc2)c2nc3ccccc3nc21 | . | 4 | -6 | -47
CCOc1ccc(C(=O)Nc2ccc(-c3nc4ccccc4[nH]3)cc2)cc1[N+](=O)[O-] | 8 | 212* | -4 | -11
CCOC(=O)COc1ccccc1/C=N\NC(=O)c1cc2c(ccc3ccccc32)o1 | 7 | 0 | 0 | -21
Cc1ccc(C(=O)C(NC(=O)c2ccco2)N2CCOCC2)cc1 (configuration not stated) | 22 | 11* | -5 | 1
CC(C)(C)n1cnc2cc(NS(=O)(=O)c3ccccc3)ccc21 | -9 | 15* | -13 | 3
COc1ccc(C(=O)NC(=S)NNC(=O)c2ccc(C)cc2)cc1 | . | -1 | 19 | -31
O=S(=O)(O)c1cccc2c(N=Nc3ccc(O)c4ncccc34)cccc12 | 90* | 1 | . | .
CCOC(=O)c1cnn(-c2ccccc2)c1-n1cccc1 | 11 | 1 | 5 | 4
CN1CCC(N[C@@H](Cc2ccccc2)C(=O)NCCCc2ccccc2)(C(=O)NCCc2c[nH]c3ccccc23)CC1 | . | . | -56 | .
O=C(CSc1nc(C(F)(F)F)cc(=O)[nH]1)N1CCC(Cc2ccccc2)CC1 | . | 13* | 11 | -6
CC(C)(C)c1ccc(C(=O)CC(=O)c2cc(Cl)ccc2O)cc1 | 15 | 0 | -2 | -5
COc1ccc(Cl)cc1-c1nc(-c2ccc(NC(=O)c3cccs3)cc2)no1 | 6 | 35* | . | 1
O=C(O)c1ccc(NC(=S)NC(=O)c2ccc3ccccc3c2)cc1 | 13 | 17* | 6 | -4
C[C@H]1[C@H](NC(=O)c2ccc(Cl)c(C(F)(F)F)c2)CC[C@@]23CCCN2C(=O)CCC[C@@H]13 | . | . | -2 | .
COc1ccc(C(=O)/C(C#N)=N/Nc2ccc([N+](=O)[O-])cc2)cc1 | 14 | 17* | -2 | -235
CCOC(=O)[C@@]12CN(C(=O)OC(C)(C)C)CC=C1N(Cc1ccc(OC)cc1)C(=O)[C@H]2CC(=O)N1CCCC1 | . | . | 19 | .
Cc1ccc2oc(-c3ccc(C)c(NC(=O)Cc4cccs4)c3)nc2c1 | 56* | -2 | 2 | 1
O=C(NC1CCCCC1)C(c1ccc2ncccc2c1)N(Cc1cccs1)C(=O)c1cccs1 (configuration not stated) | 14 | 14* | 2 | -3
COc1ccc(C(=O)N/N=C/c2cc3ccccc3[nH]c2=O)cc1 | 4 | 18* | 1 | -20
CCOC(=O)c1sc2nc3c(SCC(=O)O)cc(C(=O)c4ccccc4O)cn3c(=O)c2c1C | 76* | 2 | -3 | -14
COc1cccc(/C=N/Nc2ccc([N+](=O)[O-])cc2)c1O | 13 | 36* | -21 | -49
CC(C)C[C@@H](CN1CCC[C@H]1CN1C(=O)C(=O)NC[C@@H]1Cc1ccccc1)N1C[C@H](Cc2ccccc2)N(CCc2ccccc2)C(=O)C1=O | . | . | -3 | .
O=C(COc1ccccc1Br)c1ccc(O)cc1O | -5 | 21* | -22 | 0
SMILES | SUMO HTRF inh | GRIN3A LBD mod | HGIII-sPLA2 inh | UBC13 inh
COC/C=C/C1=CC2=CC(=O)C(C)(OC(=O)c3cnc4ccccc4n3)C(=O)C2=CN1c1ccc(CO)cc1 (configuration not stated) | 58* | . | . | -24
Cc1cccc(OCC(=O)NCC(=O)N/N=C/c2cc(Br)cc(Br)c2O)c1 | -27 | 17* | 6 | -24
O=C(Nc1ccccc1)Nc1c(-c2ccc(F)cc2)nc2ncccn12 | . | . | -4 | .
O=C(Nc1nc2ccccc2[nH]1)c1cccc([N+](=O)[O-])c1 | 7 | 1 | 11 | 0
O=C(Nc1ccccc1F)O[C@@H]1CC[C@@]23CCCN2C(=O)CCC[C@H]3C1 | . | . | -1 | .
COc1ccc(S[C@]2(C(=O)N3CCCC3)CC(=O)N(c3ccc4c(ccn4C)c3)[C@@H]2c2ccc(OC)cc2)cc1 | . | . | -5 | .
O=C(CSc1nc2ccsc2c(=O)n1NC(=O)c1ccccc1)NCc1ccco1 | 18 | 3 | 7 | 2
COc1ccc(Cl)cc1NC(=O)c1cc(-c2ccc(C)cc2O)n[nH]1 | 23 | 12* | 1 | -3
C[C@H]1[C@H](N(Cc2ccccc2)Cc2ccccc2)CC[C@@]23CCCN2C(=O)CCC[C@@H]13 | . | . | 0 | .
O=C(Nc1ccc2nn(-c3ccccc3)nc2c1)c1cccs1 | 4 | 25* | -8 | 12
Fc1ccc(-c2n[nH]c(=S)n2N=Cc2cccc(OCc3ccccc3)c2)cc1 | . | . | -12 | .
COc1ccc2c(c1OC)C(=O)OC2Nc1ccccn1 (configuration not stated) | 17 | 0 | 1 | 4
COc1ccc(C(=O)O/N=C(\N)c2cccc(C)c2)cc1OC | -3 | 18* | 2 | 2
Cc1ccc(NC(=O)CN(C)S(=O)(=O)c2cccc3cccnc23)cc1F | -4 | 14* | -3 | 1
Cc1cc(N/N=C/c2ccccc2O)nc(-c2ccccc2O)n1 | 0 | 25* | 5 | 4
CCOc1ccc(NC(=O)CSc2nnc(-c3n[nH]c4c3CCC4)n2N)cc1 | . | . | -5 | .
O=C(N/N=C/c1ccc([N+](=O)[O-])o1)c1cc2c(ccc3ccccc32)o1 | . | -10 | -1 | .
COc1ccccc1NC(=O)c1ccc(NC(=O)c2cc3c(s2)CCC3)cc1 | 5 | 30* | -2 | 34
COc1cccc(NC(=O)CN(C)C(=O)CN2C(=O)NC3(CCCC3)C2=O)c1 | . | 14* | 15 | 2
C#CCOCCOCCOCCNc1nc(N2CCN(C(=O)[C@H](Cc3ccc(O)cc3)n3cc([C@@H](N)C(C)CC)nn3)CC2)nc(N2CCN(C(=O)[C@H](Cc3cc4ccccc4[nH]3)n3cc([C@@H](N)Cc4ccc(O)cc4)nn3)CC2)n1 (some centres not stated) | -23 | . | . | 78*
Cc1ccccc1-c1cc2c(nn1)-c1ccccc1C2=O | 88* | 0 | 2 | -31
COc1ccc(C[C@](C)(N)C(=O)O)cc1OC | . | -4 | 2 | 9
O=C(Nc1ccccc1)Nc1c(-c2ccccc2)nc2ncccn12 | . | . | 0 | .
CCOC(=O)c1sc2nc3c(SCC(=O)O)cc(C(=O)c4cc(F)ccc4O)cn3c(=O)c2c1C | 9 | -1 | -1 | .
S=C(NCc1ccccc1)Nc1ccc(Oc2ccccc2)cc1 | -5 | 12* | -8 | -1
SMILES | SUMO HTRF inh | GRIN3A LBD mod | HGIII-sPLA2 inh | UBC13 inh
COc1ccc(CCNC(=O)c2cc(-c3cc(Cl)ccc3O)n[nH]2)cc1OC | -3 | 10* | -10 | 11
COC(=O)CSc1nc(NCc2ccccc2)nc(N(C)C)n1 | -22 | -2 | 1 | -5
COC(=O)CCSc1cc(NCCOC(C)=O)c([N+](=O)[O-])c2nonc12 | 13 | 0 | 2 | -26
CC(COc1cccc(OC(F)(F)F)c1)CN1CCC(C(O)(c2ccccc2)c2ccccc2)CC1 (configuration not stated) | . | . | -20 | .
CC(C)[C@@H](CO)N(Cc1cn(Cc2ccccc2)nn1)S(=O)(=O)c1ccccc1Br | . | . | -4 | .
Cc1cc(NC(=O)CN2C(=O)NC(CC(C)C)C2=O)ccc1Br (configuration not stated) | . | 29* | -18 | -4
COc1cccc(C=NNc2nc3ccccc3s2)c1OC | . | -4 | -3 | .
COc1cccc(N/C(SCc2ccccc2C)=C(/C#N)C(=O)NCc2cccs2)c1 | -1 | 4 | -20 | -6
COC(=O)c1cnn(-c2ccc(Cl)cc2)c1/C=N/NC(=S)Nc1ccccc1 | . | . | 10 | .
